PubChem BioAssay (Tox21)
Results filed as inconclusive are left out. The source made the active and inactive calls. Unless noted, calls follow the shape of the dose curve; as a rule, active = well fitted curve in the direction sought with a large enough effect in the repeat runs; inconclusive = weak or mixed curves; inactive = no such curve, though single readings can be large; an effect the other way counts as inactive or inconclusive.

Tests used:
[1] = qHTS assay to identify small molecule agonists or antagonists of the thyroid stimulating hormone receptor (TSHR) signaling pathway - wild type cell line counter screen (AID 1259384; calls by dose curve)
In short: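 Counter screen in untransfected Hek293: compounds (15-point titration, triplicate) plus phosphodiesterase inhibitor Ro20-1724 added after 18 h plating; 30 min RT. Intracellular cAMP via competitive d2/cryptate immunoassay, 1 h incubation.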

[2] = target: Thyrotropin receptor (Homo sapiens) (UniProt P16473); assay: qHTS assay to identify small molecule antagonists of the thyroid stimulating hormone receptor (TSHR) signaling pathway (AID 1259385; calls by dose curve; also: nearly all actives have a fitted effect of over 20% in size)
Thyrotropin receptor (Homo sapiens), sequence (P16473 whole entry, looked up): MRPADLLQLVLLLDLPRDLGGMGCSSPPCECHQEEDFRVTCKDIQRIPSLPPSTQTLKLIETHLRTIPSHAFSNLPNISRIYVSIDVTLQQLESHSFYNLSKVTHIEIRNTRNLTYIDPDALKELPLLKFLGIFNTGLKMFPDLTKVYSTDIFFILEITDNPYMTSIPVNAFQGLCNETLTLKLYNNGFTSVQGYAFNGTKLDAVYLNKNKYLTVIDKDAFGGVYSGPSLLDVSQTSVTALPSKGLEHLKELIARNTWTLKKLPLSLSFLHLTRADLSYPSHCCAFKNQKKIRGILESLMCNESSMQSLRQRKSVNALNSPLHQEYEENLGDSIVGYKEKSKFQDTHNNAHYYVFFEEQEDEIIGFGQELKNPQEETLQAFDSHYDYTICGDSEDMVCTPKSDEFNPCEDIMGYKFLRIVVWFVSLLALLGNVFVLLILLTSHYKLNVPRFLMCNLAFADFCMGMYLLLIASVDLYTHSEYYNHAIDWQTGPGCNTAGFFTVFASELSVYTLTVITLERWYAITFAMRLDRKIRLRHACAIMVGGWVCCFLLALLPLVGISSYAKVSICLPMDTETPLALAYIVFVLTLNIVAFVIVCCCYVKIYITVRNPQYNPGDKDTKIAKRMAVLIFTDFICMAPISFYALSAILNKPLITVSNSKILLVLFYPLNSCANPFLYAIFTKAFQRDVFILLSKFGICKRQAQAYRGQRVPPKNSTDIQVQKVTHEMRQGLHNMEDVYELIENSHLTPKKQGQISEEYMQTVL
In short: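 Antagonist mode: compound-treated TSHR-expressing HEK293 cells were stimulated with 1.5 ng/mL TSH (final) in presence of Ro20-1724 for 30 min at RT. HTRF cAMP detection after 1 h; each compound tested at 15 concentrations, triplicate.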

[3] = target: Progesterone receptor (Homo sapiens) (UniProt P06401); assay: qHTS assay to identify small molecule agonists of the progesterone receptor (PR) signaling pathway (AID 1346784; calls by dose curve; also: nearly all actives have a fitted effect of over 30% in size)
Progesterone receptor (Homo sapiens), sequence (P06401 whole entry, looked up): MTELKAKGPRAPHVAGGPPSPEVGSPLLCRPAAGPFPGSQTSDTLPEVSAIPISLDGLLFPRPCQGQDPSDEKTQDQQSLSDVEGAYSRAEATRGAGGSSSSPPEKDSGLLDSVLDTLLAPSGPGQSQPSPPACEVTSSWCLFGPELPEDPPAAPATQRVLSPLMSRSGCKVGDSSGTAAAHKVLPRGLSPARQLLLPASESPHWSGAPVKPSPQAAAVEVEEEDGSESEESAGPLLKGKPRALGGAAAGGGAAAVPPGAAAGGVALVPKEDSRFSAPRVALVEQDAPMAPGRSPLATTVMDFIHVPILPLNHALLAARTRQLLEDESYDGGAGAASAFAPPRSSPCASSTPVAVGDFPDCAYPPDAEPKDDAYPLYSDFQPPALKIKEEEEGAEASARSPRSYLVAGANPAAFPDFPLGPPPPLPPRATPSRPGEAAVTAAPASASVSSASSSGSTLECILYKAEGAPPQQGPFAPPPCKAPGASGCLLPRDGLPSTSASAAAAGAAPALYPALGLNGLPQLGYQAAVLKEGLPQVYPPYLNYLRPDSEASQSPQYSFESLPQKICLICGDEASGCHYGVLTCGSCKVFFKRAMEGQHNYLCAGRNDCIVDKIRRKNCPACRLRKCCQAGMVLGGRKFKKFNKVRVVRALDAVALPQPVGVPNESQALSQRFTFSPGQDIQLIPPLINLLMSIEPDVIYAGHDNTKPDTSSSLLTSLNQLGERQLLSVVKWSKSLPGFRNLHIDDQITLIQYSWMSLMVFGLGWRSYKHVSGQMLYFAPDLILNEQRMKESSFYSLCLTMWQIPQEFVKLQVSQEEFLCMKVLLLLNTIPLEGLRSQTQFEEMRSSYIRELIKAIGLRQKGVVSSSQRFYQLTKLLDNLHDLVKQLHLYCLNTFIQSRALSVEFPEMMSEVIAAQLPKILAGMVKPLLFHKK
In short: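 Fluorescence from LiveBLAzer B/G FRET substrate cleavage (2 hr, RT) reported PR activation in PR-UAS-bla HEK 293T cells treated 16 hr at 37C/5% CO2 with compounds; medium contained 2% charcoal-stripped FBS.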

[4] = qHTS assay to identify small molecule agonists of the progesterone receptor (PR) signaling pathway - cell viability counter screen (AID 1346799; calls by dose curve; also: nearly all actives have a fitted effect of over 45% in size)
In short: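 In parallel with the beta-lactamase readout, cytotoxicity toward PR-UAS-bla HEK293T cells was measured by CellTiter-Glo luminescence following 16 hr compound incubation in 2% charcoal-stripped FBS medium.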

[5] = qHTS assay to identify small molecule antagonists of the TGF-beta/Smad signaling pathway - cell viability counter screen (AID 1346824); also: nearly all actives have a fitted effect of over 50% in size
In short: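 Cytotoxicity counter-screen run in the same wells as the beta-lactamase Smad reporter read: CellTiter-Glo luminescence after 30 min at room temperature. HEK 293T SBE-bla cells had 5 hr compound exposure at 37 C with TGF-beta1 (0.25 ng/mL stock).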

[6] = qHTS assay to identify small molecule agonists of the TGF-beta/Smad signaling pathway - cell viability counter screen (AID 1346829); also: top concentration of the series differs between compounds; nearly all actives have a fitted effect of over 45% in size
In short: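 After overnight seating at 37 C and 5% CO2, reporter cells got compounds for 5 hr and FRET substrate for 2 hr; cell viability then came from CellTiter-Glo luminescence.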

[7] = target: Progesterone receptor (Homo sapiens) (UniProt P06401); assay: qHTS assay to identify small molecule antagonists of the progesterone receptor (PR) signaling pathway (AID 1346795; active = well fitted inhibition curve with a large enough effect in the signal ratio in the repeat runs, not every such curve was filed as active; the % refers to the signal ratio)
In short: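 Fluorescence intensity measured 2 hr after adding beta-lactamase FRET substrate to PR-UAS-bla HEK293T cells that had been co-treated 16 hr with compound and 1 nM R5020 (final concentration) in 2% charcoal-stripped FBS.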

[8] = qHTS assay to identify small molecule antagonists of the progesterone receptor (PR) signaling pathway - cell viability counter screen (AID 1346798); also: series mostly up to about 92 µM; nearly all actives have a fitted effect of over 50% in size
In short: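 CellTiter-Glo luminescence; PR-UAS-bla HEK293T, 3,000 cells/well; compound + R5020, 16 hr, 37C/5% CO2; 30 min RT before read.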

[9] = qHTS assay to identify small molecule agonists of the estrogen receptor alpha (ER-alpha) signaling pathway in the presence of an antagonist - cell viability counter screen (AID 1259386);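 also: series mostly up to about 92 µM; cells exposed to compounds for 22 h at 37 °C before the viability read; nearly all actives have a fitted effect of over 30% in size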
In short: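 The test measures whether compounds kill ER-alpha reporter cells (VM7Luc4E2) under antagonist co-treatment (ICI-182,780, 10.0nM). Fluorescence from CellTiter-Fluor is read after a 22hr exposure.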

Measured: Potency

CC(O)CCCCn1c(=O)c2c(ncn2C)n(C)c1=O (stereo not given)
not listed: [7] | [8] | [9]
inactive: all other assays above

N#Cc1cc(NC(=O)C(=O)O)c(Cl)c(NC(=O)C(=O)O)c1
not listed: [3] | [9]
inactive: all other assays above

CCCCCCCCS(=O)(=O)O
not listed: [3] | [8] | [9]
inactive: all other assays above

CCCc1ncc(C(=O)O)s1
not listed: [1] | [2] | [7]
inactive: all other assays above

CCCCN(CCCC)CCCCCCN(CCCC)CCCC
inactive: [1] | [2] | [7] | [8] | [6]

COc1ccc(Cl)cc1C
not listed: [1] | [2] | [9]
inactive: all other assays above

O=C1Nc2ccccc2C1=O
not listed: [5] | [8] | [9]
inactive: all other assays above

CCOC(=O)c1ccc(N(C)C)cc1
inactive: [3] | [7] | [8] | [5] | [6]

COC(=O)N/N=C/c1c[n+]([O-])c2ccccc2[n+]1[O-]
not listed: [2] | [4]
inactive: all other assays above

C=C(C)C(=O)OCCOC1CC2CC1C1C=CCC21 (stereo not given)
not listed: [2] | [5] | [9]
inactive: all other assays above

O=C[C@@H](O)[C@H](O)[C@H](O)CO
not listed: [3] | [8] | [9]
inactive: all other assays above

C[Si](C)(C)O[Si](O)(O)O
inactive: [9] | [3] | [5] | [6]
